According to paper PMC4336329 (PLoS ONE, 2015):
Screen size: about 310,000 compounds; about 14,000 (4.5%) showed an effect of 50% or more. Effects have a minus sign here. Many of the other results were omitted from the sample, so strong results are more common in it than they were.

These molecules were tested against human ether-à-go-go-related gene (hERG) potassium channel (human, UniProt Q12809) (assay: primary screen, population patch clamp on CHO cells stably expressing hERG; higher = less effect of the substance).
Chain of human ether-à-go-go-related gene (hERG) potassium channel (Q12809 whole entry, looked up): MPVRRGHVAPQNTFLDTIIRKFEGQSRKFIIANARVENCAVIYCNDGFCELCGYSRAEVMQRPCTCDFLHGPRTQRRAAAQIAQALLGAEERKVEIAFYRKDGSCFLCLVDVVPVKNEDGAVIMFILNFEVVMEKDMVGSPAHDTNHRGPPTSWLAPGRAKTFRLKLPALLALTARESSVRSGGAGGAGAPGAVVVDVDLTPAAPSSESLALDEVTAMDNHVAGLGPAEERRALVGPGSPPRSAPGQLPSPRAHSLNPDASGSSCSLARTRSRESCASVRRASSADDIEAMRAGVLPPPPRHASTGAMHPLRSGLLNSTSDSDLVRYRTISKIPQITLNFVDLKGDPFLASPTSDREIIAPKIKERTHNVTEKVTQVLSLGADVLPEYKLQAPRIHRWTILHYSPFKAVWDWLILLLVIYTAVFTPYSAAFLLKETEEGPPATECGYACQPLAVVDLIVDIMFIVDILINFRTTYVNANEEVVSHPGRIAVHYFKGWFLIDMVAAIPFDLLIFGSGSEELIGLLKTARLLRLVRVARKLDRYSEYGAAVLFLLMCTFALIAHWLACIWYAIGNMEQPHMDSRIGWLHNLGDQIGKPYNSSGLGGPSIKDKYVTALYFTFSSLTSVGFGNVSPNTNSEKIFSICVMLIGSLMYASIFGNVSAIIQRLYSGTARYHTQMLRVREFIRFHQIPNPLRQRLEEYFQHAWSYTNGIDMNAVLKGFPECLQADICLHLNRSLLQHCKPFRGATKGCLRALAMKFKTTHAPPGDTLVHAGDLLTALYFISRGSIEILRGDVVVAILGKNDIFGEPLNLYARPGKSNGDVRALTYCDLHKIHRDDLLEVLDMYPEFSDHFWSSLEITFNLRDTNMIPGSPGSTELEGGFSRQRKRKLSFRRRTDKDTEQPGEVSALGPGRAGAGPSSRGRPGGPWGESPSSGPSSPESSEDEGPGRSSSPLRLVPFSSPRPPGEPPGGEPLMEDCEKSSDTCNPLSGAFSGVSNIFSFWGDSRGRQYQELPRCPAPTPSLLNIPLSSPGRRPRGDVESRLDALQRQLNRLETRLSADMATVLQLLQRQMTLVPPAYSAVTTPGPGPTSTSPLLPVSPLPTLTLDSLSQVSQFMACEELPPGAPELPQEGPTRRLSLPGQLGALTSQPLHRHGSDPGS
Description: Briefly, Chinese hamster ovary (CHO) cells stably expressing the hERG channel were dislodged from tissue culture flasks and dispensed into PPC plates. […] During the recording, background leak currents were estimated by a 100 ms step to -80 mV from an initial holding potential of -70 mV and subtracted from the subsequent current measurement. The campaign was conducted in two phases using slight differences in recording protocol. In the first phase, the initial voltage pulse used a 100 ms step to -30 mV from a holding potential of -70 mV, a 2 s conditioning step to +25 mV, and a 2 s test step to -30 mV. During the second phase of the screen, the potential during the conditioning step was raised to +45 mV. In both phases of the campaign, a secondary voltage pulse was applied using the same parameters as the second phase initial pulse. The initial and secondary pulses were applied in the absence of compound, and upon application of 1 μM and 10 μM test concentrations. […]
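Note: peak tail current of the secondary pulse compared with the same well before compound.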

Row | SMILES | hERG current change (%, negative = inhibition) at 10uM
1 | O=C(c1ccc(S(=O)(=O)Nc2ccc(F)cc2)cc1)N1CCN(C(=O)c2ccco2)CC1 | -29.4%
2 | Cc1ccc(OCC(O)CN2CCN(c3ccccn3)CC2)c(C)c1.Cl (centres unmarked) | -60.5%
3 | COc1ccc(C(CNC(=O)c2cc3c(s2)CCC(C)C3)N2CCCC2)cc1 (centres unmarked) | -57.7%
4 | CCOC(=O)C1CCN(c2cc3c(cc2NC(=O)c2ccccc2Cl)n(C)c(=O)n3C)CC1 | -48.8%
5 | Cc1ccc2sc(N(CCN(C)C)C(=O)c3ccc4ccccc4c3)nc2c1C.Cl | 18.7%
6 | CC(=O)Nc1ccc(NC(=O)CSc2ccc(-c3cccs3)nn2)cc1 | 11.4%
7 | COc1ccc2cc(C(c3nnnn3C3CCCC3)N3CCCCCC3)c3nnnn3c2c1 (centres unmarked) | 15.9%
8 | Cn1cnnc1Sc1ccc(C(=O)OCC(=O)NCC(F)(F)F)cc1[N+](=O)[O-] | 0.021%
9 | COCCCNC(=O)CN1C(=O)/C(=C\c2ccc(C)cc2)Sc2ccccc21 | -15.8%
10 | CN(C)CCNC(=O)c1ccccc1-c1ccccc1 | -1.88%
11 | COc1cc(SC)ccc1C(=O)N1CCN(S(=O)(=O)/C=C/c2ccccc2)CC1 | -56.5%
12 | O=C(CCn1cccc1)NC1CCCc2ccccc21 (centres unmarked) | 4.95%
13 | O=C(CSc1nc2ccccc2s1)N1N=C(c2cccs2)CC1c1ccc(F)cc1 (centres unmarked) | 0.782%
14 | COc1ccc(CC2(CO)CCN(C/C=C/c3ccccc3OC)CC2)cc1 | -72.8%
15 | COc1ccccc1Nc1nc(N)nc(CN2CCN(c3ccccc3)CC2)n1 | -52.9%
16 | COc1ccc(N(C(=O)Cn2nnc3ccccc32)C(C(=O)NCc2ccco2)c2cccnc2)cc1 (centres unmarked) | 9.77%
17 | CCOc1ccccc1NC(=O)C(Sc1nnnn1C)c1ccccc1 (centres unmarked) | -21.2%
18 | CCOc1ccc(/C(O)=C2/C(=O)C(=O)N(CCCN3CCOCC3)C2c2ccc(C)cc2)cc1C (centres unmarked) | 23.8%
19 | CSCc1ccc(C(=O)N2CCC(CCC(=O)N(C)Cc3ccccc3)CC2)o1 | -50.7%
20 | NS(=O)(=O)c1ccc(CCNC(=O)Cn2c(=O)c3cccn3c3cccnc32)cc1 | 22.3%
21 | O=C(NCc1csc(-c2ccccc2)n1)c1ccco1 | -40%
22 | CCOc1ccccc1N(C)S(=O)(=O)c1ccc2c(c1)CC(C)N2C(=O)C1CC1 (centres unmarked) | 9.49%

Row | SMILES | hERG current change (%, negative = inhibition) at 10uM
23 | CCOc1ccc(S(=O)(=O)N(C)CC(=O)NCc2ccc3c(c2)OCO3)cc1 | -64.4%
24 | Cc1cc(Cl)c2oc(C(=O)N3CCN(c4ccncc4)CC3)c(C)c2c1 | -75.9%
25 | COc1ccc(C(=O)N/C(=C\c2ccco2)C(=O)NCCCn2ccnc2)cc1 | -19.7%
26 | O=c1c2ccccc2ncn1-c1ccc(Cl)c(Cl)c1 | -1.01%
27 | CC(=O)OC(C)C(=O)NS(=O)(=O)c1ccc(C)cc1 (centres unmarked) | 12.3%
28 | Cc1c(C#N)c(NC(=O)CCl)n(Cc2ccccc2)c1C | 31.1%
29 | CCCNC(=O)c1ccc(N2CC3CC(C2)c2cccc(=O)n2C3)c(NC(=O)Nc2ccc(CC)cc2)c1 (centres unmarked) | -78.7%
30 | Cc1ccc(OCC(=O)N2CCc3ccccc3C2)c(C)c1 | -16.1%
31 | S=C(Nc1ccc(Br)cc1)Nc1ccc2c(c1)OCCO2 | 20.5%
32 | CC(C)(C)C(=O)N1N=C(c2ccc(NS(C)(=O)=O)cc2)CC1c1cccs1 (centres unmarked) | -18.6%
33 | COCCN1Cc2cccc(C(=O)NCc3cccnc3)c2C1=O | 3.96%
34 | CCc1ccc(N2CC(C(=O)N3CCN(c4ccccn4)CC3)CC2=O)cc1 (centres unmarked) | -24.3%
35 | Cc1cc(C)n(C(C)CC(=O)Nc2ccc(-c3ccno3)cc2)n1 (centres unmarked) | 1.47%
36 | O=C(Nc1ccc2c(c1)OCCO2)C1CCCN(S(=O)(=O)Cc2ccccc2)C1 (centres unmarked) | -11%
37 | CC(C)(O)C#Cc1ccc(C(=O)NCCc2ccc(S(N)(=O)=O)cc2)cc1 | 13.6%
38 | O=[N+]([O-])c1ccccc1S(=O)(=O)N(CC(O)CN1CCCCC1)c1ccccc1 (centres unmarked) | -29.9%
39 | COCC1CCCCC1OS(N)(=O)=O (centres unmarked) | 5.38%
40 | CC(COc1ccccc1Cc1ccccc1)N1CCCCC1.O=P(O)(O)O (centres unmarked) | -70.1%
41 | COC(=O)CSc1nnc(CSc2nc(C)cc(C)n2)n1Cc1ccco1 | 7.23%
42 | Cc1cc(N)n(-c2ccc(C(=O)O)cc2)n1.Cl | 13.6%
43 | Cc1ccc(CCNC(=O)CN(C)S(=O)(=O)c2ccc3c(c2)c(=O)n(C)c(=O)n3C)cc1 | -11.7%
44 | Cc1cc(=O)n2c3ccccc3n(CC(O)CN3CCCCC3)c2c1C#N (centres unmarked) | -53.2%
